Assay results as given in PubChem BioAssay (NCATS).
Values joined by “and” are separate entries in the source; they are usually repeats but may differ in a detail not shown here. Equal values may be shown once. Records with an inconclusive call do not appear. Active and inactive are the calls of the source. Unless noted, calls follow the shape of the dose curve; as a rule, active = well fitted curve in the direction sought with a large enough effect; inconclusive = small, poorly fitted or top-dose-only effect, or another doubt; inactive = no such curve, though single readings can be large; an effect the other way counts as inactive or inconclusive.

Experiments:
[1] = molecular target: Hexokinase-4 (Homo sapiens) + Glucokinase regulatory protein (Homo sapiens) (UniProt P35557+Q14397); assay: qHTS assay for inhibitors of recombinant human GCK-GKRP interaction: HTRF assay (AID 743207);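 also: 0% = DMSO with GCK present and -100% = DMSO wells lacking GCK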
Method in brief: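 HTRF read-out (ex 320 nm; 615/665 nm emission) after 60 min RT equilibration of 5 nM GST-GCK, 5 nM FLAG-GKRP, 2 uM S6P, compound and anti-FLAG/anti-GST detection antibodies; signal normalized between DMSO wells with and without GCK.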

[2] = High-throughput drug toxicity screening in the BPDCN cell line Gen2.2 (AID 1224824; call rule not given here;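 also: cells exposed to compounds for 48 h before reading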); settings: Gen2.2 BPDCN cells; at 45.8 µM (top of the series) unless noted
Method in brief: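 CellTiter-Glo luminescence after 48 h compound exposure of Gen2.2 cells; percent activity set with DMSO as 100% and bortezomib (9.2 uM final) as 0%. Cells seeded at 500 per well, RPMI + 10% FBS, 37 °C.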

[3] = qHTS assay for measurement of the activity of small molecule inhibitors on Zika virus induced Caspase-3 activity in human iPSC derived neural progenitor cells (hNPCs) (AID 1224857); also: % of control where 0% means no effect; nearly all actives have a fitted effect of over 65% in size
Method in brief: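 Pretreat hNPCs with compound 1 h; infect ZIKV 2 FFU/cell; 6 h 37 C, 5% CO2; Caspase-Glo 3/7, 30 min RT; luminescence; normalize to no-virus and virus-only wells.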

[4] = qHTS assay for measurement of the activity of small molecule inhibitors on Zika virus induced Caspase-3 activity in human astrocytoma cells (AID 1224859);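 also: plate controls were ZIKV-infected untreated cells for no effect and uninfected cells for full effect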
Method in brief: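 Human SNB-19 astrocytoma cells in RPMI 1640 with 10% FBS receive compound one hour ahead of Zika virus at 2 FFU/cell. After 6 h infection, caspase-3/7 activity is detected by Caspase-Glo luminescence.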

[5] = qHTS profiling of the MIPE4 collection as inhibitors of Plasmodium falciparum (3D7) proliferation (AID 743344; call rule not given here;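 also: scaled between DMSO vehicle wells and 0.29 µM artemisinin as full inhibition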); settings: P. falciparum 3D7 in erythrocytes, SYBR Green DNA fluorescence, 72 h; at 28.5 µM (top of the series) unless noted
Method in brief: (§1)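 Parasite DNA was quantified by SYBR Green I fluorescence (ex 485, em 535 nm) after overnight lysis in saponin/Triton buffer at room temperature. Cultures at 0.3% parasitemia and 2.5% hematocrit were first exposed to compound for 72 h at 37 C; signals were normalised to artemisinin (0.29 uM) and vehicle wells.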

[6] = qHTS profiling of the MIPE4 collection as inhibitors of Plasmodium falciparum (DD2) proliferation (AID 743345; call rule not given here); settings: P. falciparum Dd2 in erythrocytes, SYBR Green DNA, 72 h; at 28.5 µM (top of the series) unless noted
Method in brief: as §1

[7] = qHTS profiling of the MIPE4 collection as inhibitors of Plasmodium falciparum (DD2) proliferation (Rep 2) (AID 743346; call rule not given here); settings: P. falciparum Dd2 in erythrocytes, SYBR Green DNA, 72 h; at 28.5 µM (top of the series) unless noted
Method in brief: as §1

[8] = qHTS profiling of the MIPE4 collection as inhibitors of Plasmodium falciparum (HB3) proliferation (AID 743347; call rule not given here;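 also: plate controls were DMSO vehicle wells for no effect and artemisinin wells for full effect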); settings: P. falciparum HB3 in erythrocytes, SYBR Green DNA, 72 h; at 28.5 µM (top of the series) unless noted
Method in brief: as §1

[9] = qHTS assay to identify small molecule inhibitors of chordoma cells - UCH-1 (AID 1259355); also: % is scaled to controls: 0 for no effect and ±100 for the full control effect; nearly all actives have a fitted effect of over 55% in size
Method in brief: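 Screening used approved and investigational drugs in 15-point titration against 800 seeded cells per well. A fixed combination of auranofin with camptothecin, doxorubicin, rubitecan and topotecan followed compound addition, and growth was scored by CellTiter-Glo after 48hr.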

[10] = qHTS assay to identify small molecule inhibitors of chordoma cells - UCH-2 (AID 1259356); also: % is scaled to controls: 0 for no effect and ±100 for the full control effect
[11] = qHTS Assay for Identifying Gametocytocidal Compounds (AID 743244);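 also: % is scaled to controls: 0 for no effect and ±100 for the full control effect; actives lower the fluorescent signal which means gametocytes are killed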; settings: P. falciparum 3D7 stage III-V gametocytes, alamarBlue, 72 h; max response: stronger effect = lower value
Method in brief: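 Compounds are pinned into medium, gametocytes (stage III–V, 3D7, 20,000 cells/well) added, and plates held 72 h at 37 °C in 5% CO2. AlamarBlue follows for 24 h before fluorescence reading.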

[12] = qHTS Screen of the MIPE 4.0 Collection Against Ewings Sarcoma (RDES) (AID 1259252); also: nearly all actives have a fitted effect of over 35% in size; also: potency is read from the fitted curve at half-maximal effect
Method in brief: (§2)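 Viability screen: 48 h incubation at 37C, 95% humidity, 5% CO2 with serially titrated compound, followed by CellTiter-Glo readout.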

[13] = qHTS Screen of the MIPE 4.0 Collection Against Ewings Sarcoma (TC32) (AID 1259256); also: nearly all actives have a fitted effect of over 45% in size; also: potency is read from the fitted curve at half-maximal effect
Method in brief: as §2

[14] = qHTS Screen of the MIPE 4.0 Collection Against Ewings Sarcoma (TC71) (AID 1259253); also: potency is read from the fitted curve at half-maximal effect; nearly all actives have a fitted effect of over 40% in size
Method in brief: as §2

[15] = qHTS assay for cell viability of HEK293 cells (AID 743288); settings: ATP luminescence (CellTiter-Glo), 18 h; max response: stronger effect = lower value; also: % is scaled to controls: 0 for no effect and ±100 for the full control effect; nearly all actives have a fitted effect of over 50% in size
Method in brief: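 ATP luminescence (CellTiter-Glo) reports metabolically competent cell number after parental HEK293 cells, 2,000/well, were treated with DMSO-dissolved compounds for 18 h at 37 C; reagent incubation 30 min, room temperature.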

[16] = qHTS Screen of the MIPE 4.0 Collection Against Ewings Sarcoma (EW8) (AID 1259255); also: potency is read from the fitted curve at half-maximal effect; nearly all actives have a fitted effect of over 35% in size
Method in brief: as §2

Hexokinase-4 (Homo sapiens) + Glucokinase regulatory protein (Homo sapiens), sequence (P35557 whole entry, looked up): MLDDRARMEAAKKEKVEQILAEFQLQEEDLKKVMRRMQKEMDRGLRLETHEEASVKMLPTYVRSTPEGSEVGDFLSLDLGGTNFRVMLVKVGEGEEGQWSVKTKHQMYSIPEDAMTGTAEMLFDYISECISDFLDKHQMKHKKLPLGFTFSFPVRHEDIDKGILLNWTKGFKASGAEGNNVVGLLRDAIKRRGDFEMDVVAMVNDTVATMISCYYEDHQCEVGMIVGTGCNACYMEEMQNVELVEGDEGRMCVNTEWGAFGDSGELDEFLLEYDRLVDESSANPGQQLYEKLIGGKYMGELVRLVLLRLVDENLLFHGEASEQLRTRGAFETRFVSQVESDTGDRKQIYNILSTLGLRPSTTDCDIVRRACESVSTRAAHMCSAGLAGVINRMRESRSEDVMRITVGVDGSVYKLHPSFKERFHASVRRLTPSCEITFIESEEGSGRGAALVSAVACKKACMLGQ
Hexokinase-4 (Homo sapiens) + Glucokinase regulatory protein (Homo sapiens), sequence (Q14397 whole entry, looked up): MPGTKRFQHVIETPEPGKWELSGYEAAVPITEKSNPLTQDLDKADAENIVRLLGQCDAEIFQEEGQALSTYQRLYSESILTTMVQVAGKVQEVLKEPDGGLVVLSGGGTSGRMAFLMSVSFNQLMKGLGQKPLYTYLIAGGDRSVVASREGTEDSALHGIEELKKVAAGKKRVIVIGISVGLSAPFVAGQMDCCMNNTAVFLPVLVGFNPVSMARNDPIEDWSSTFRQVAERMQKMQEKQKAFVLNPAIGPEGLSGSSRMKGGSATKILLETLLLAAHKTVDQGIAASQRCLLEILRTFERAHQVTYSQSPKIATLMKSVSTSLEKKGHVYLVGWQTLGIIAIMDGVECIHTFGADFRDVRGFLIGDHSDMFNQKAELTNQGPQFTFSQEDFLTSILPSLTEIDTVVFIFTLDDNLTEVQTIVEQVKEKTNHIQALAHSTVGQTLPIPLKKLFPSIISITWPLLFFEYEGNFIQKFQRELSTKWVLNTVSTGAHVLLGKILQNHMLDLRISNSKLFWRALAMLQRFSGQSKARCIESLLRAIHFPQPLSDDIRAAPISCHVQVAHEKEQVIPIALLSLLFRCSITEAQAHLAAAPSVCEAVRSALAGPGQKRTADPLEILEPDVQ

| SMILES | Potency [1] | cell viability, % of control (lower = more cytotoxic) [2] | Potency [3] | Potency [4] | parasite growth, % of DMSO control [5] | parasite growth remaining, % of DMSO control (lower = more inhibition) [6] | parasite growth, % of control (lower = inhibition) [7] | growth, % of control [8] | Potency [9] | outcome [10] | max response [11] | Potency [12] | Potency [13] | Potency [14] | max response [15] | Potency [16] |
| --- | --- | --- | --- | --- | --- | --- | --- | --- | --- | --- | --- | --- | --- | --- | --- | --- |
| CN1C2CCC1CC(OC(=O)C(CO)c1ccccc1)C2 (configuration not stated) | inactive | 172% | inactive | inactive | – | – | – | – | – | – | – | – | – | – | – | – |
| Clc1ccccc1C(c1ccccc1)(c1ccccc1)n1ccnc1 | inactive | 52.9% | inactive | inactive | 4.91% | 6.19% | 11% | 5.57% | inactive | inactive | – | – | – | – | – | – |
| NC(=O)OCC(COC(N)=O)c1ccccc1 | inactive | 156% | inactive | inactive | 97.2% | 97.8% | 95.5% | 63.7% | inactive | inactive | 0.706% (inactive) and 21.3% (inactive) | inactive | 5.9 µM (active) | – | – | – |
| CC(C)NCC(O)COc1ccc(CCOCC2CC2)cc1 (configuration not stated) | – | 88.1% | inactive | inactive | 77% | 89.8% | 46.9% | 57.9% | inactive | inactive | -0.0756% (inactive) and 27.3% (inactive) | inactive | inactive | – | – | – |
| O=C1N(c2ccccc2)c2ccccc2C1(Cc1ccncc1)Cc1ccncc1 | inactive | 266% | inactive | inactive | 105% | 86.2% | 120% | 106% | inactive | inactive | -4.76% (inactive) and 23.2% (inactive) | – | inactive | 16.6 µM (active) | – | – |
| CC(C)(Oc1ccc(C2CC2(Cl)Cl)cc1)C(=O)O (configuration not stated) | inactive | 77.7% [at 92.2 µM] | inactive | inactive | 107% [at 57.5 µM] | 105% [at 57.5 µM] | 92.2% [at 57.5 µM] | 81.2% [at 57.5 µM] | inactive | inactive | – | 8.55 µM (active) | 42.9 µM (active) | – | -8.57% (inactive) | 7.62 µM (active) |
| Nc1nnc(-c2cccc(Cl)c2Cl)c(N)n1 | inactive | 86.5% | inactive | inactive | 93.8% | 98% | 104% | 98.1% | inactive | inactive | 5.45% (inactive) and 12.4% (inactive) | – | – | – | – | – |
